Potency and affinity values are given separately. Calls of active or inactive are those of the source. A call without a number means that no potency is given here. The rule behind the calls is not given here.
Test: VEEV TC-83 cytopathic effect inhibitors, confirmation, cell-based, TC-83 strain, set 8 (AID 651917)
Conditions: VEEV TC-83 infected cells; series mostly up to 25 µM

| SMILES | outcome |
| --- | --- |
| O=c1nc(Nc2ccccc2OCc2ccccc2)sc2ncccc12 | inactive |
| CCN1CCN(Cc2nc3ccc(S(=O)(=O)O)cc3c(=O)n2-c2ccccc2)CC1 | inactive |
| CN(C)c1ccc(-n2c(CN3CCNCC3)nc3ccc([N+](=O)[O-])cc3c2=O)cc1 | inactive |
| CCN1CCN(Cc2nc3ccc(C(=O)O)cc3c(=O)n2-c2ccccc2)CC1 | inactive |
| CCN(CC)c1nc(=O)c2cccnc2s1 | inactive |
| CCN1CCN(CC2Nc3ccc([N+](=O)[O-])cc3C(=O)N2c2ccccc2F)CC1 (stereo not drawn) | inactive |
| O=c1nc(Nc2ccc(OCc3ccccc3)cc2)sc2ncc([N+](=O)[O-])cc12 | inactive |
| Cc1cccc(C)c1Nc1nc(=O)c2cccnc2s1 | inactive |
| CCN1CCN(Cc2nc3ncccc3c(=O)n2-c2ccccc2)CC1 | inactive |
| COc1ccc(Nc2nc(=O)c3cccnc3s2)cc1 | inactive |
| CCN1CCN(Cc2nc3ccc(-c4cccnc4)cc3c(=O)n2-c2ccccc2)CC1 | inactive |
| CCN1CCN(Cc2nc3c([N+](=O)[O-])cccc3c(=O)n2-c2ccccc2)CC1 | inactive |
| O=C1CN(Cc2nc3ccc([N+](=O)[O-])cc3c(=O)n2-c2ccccc2F)CCN1 | inactive |
| COc1ccccc1-n1c(CN2CCNCC2)nc2ccc([N+](=O)[O-])cc2c1=O | inactive |
| O=c1nc(N2CCN(Cc3ccccc3)CC2)sc2ncccc12 | inactive |
| CCN1CCN(Cc2nc3ccc(-c4nn[nH]n4)cc3c(=O)n2-c2ccccc2)CC1 | inactive |
| CCN1CCN(c2nc3ccc([N+](=O)[O-])cc3c(=O)n2-c2ccccc2)CC1 | inactive |
| CCN1CCN(Cc2nc3ccc([N+](=O)[O-])cc3c(=O)n2Cc2ccccc2)CC1 | inactive |
| CN(C)c1cccc(-n2c(CN3CCNCC3)nc3ccc([N+](=O)[O-])cc3c2=O)c1 | inactive |
| O=c1nc(Nc2ccc(CCc3ccccc3)cc2)sc2ncccc12 | inactive |
| O=c1nc(NC2CCNCC2)sc2ncccc12 | inactive |
| O=c1nc(Nc2ccc(F)cc2)sc2ncccc12 | inactive |
| CCN1CCN(Cc2nc3ccc([N+](=O)[O-])cc3c(=O)n2C)CC1 | inactive |

Reference: PubChem BioAssay AID651917 (Southern Research Specialized Biocontainment Screening …, 2012)
